High-throughput results as filed in PubChem BioAssay.
HEK293 tox = kills HEK 293 cells. HEK 293 viability, ATP luminescence (CellTiter-Glo), 48-72 h. Potency, µM (top dose mostly 115 µM), inactives show at the top dose activity change, negative = cytotoxicity, most hits filed as inhibitors. actives 6.6% (n = 94,000). AID 1345083; also: nearly all actives have a fitted effect of over 60% in size
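250 HEK 293 cells/well; compound by pintool; incubated 48 or 72 hr at 37 degree Celsius; CellTiter-Glo added, 10 min RT, luminescence imaged.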
GPT2 inh = blocks human glutamate pyruvate transaminase 2; Q8TD30; Recombinant GPT2, coupled pyruvate oxidase/HRP Amplex Red fluorescence; Potency, µM (series often up to 57.7 µM), without a hit: at the top dose activity change, negative = inhibition, actives largely listed as inhibitors; actives 0.25% (n = 100,000); AID 1671188; also: nearly all actives have a fitted effect of over 60% in size
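Fluorescence of coupled pyruvate oxidase/HRP/Amplex Red system (50uM Amplex, 30 min, dark) reports pyruvate formed by GPT2. Enzyme reaction: 10ng/uL GPT2, 2mM L-alanine, 250uM a-KG, 30 min room temperature, pH 7.5; 50uM AOA control.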
FLuc inh = blocks purified firefly luciferase enzyme activity; purified P. pyralis luciferase, luminescence, biochemical; Potency, µM (doses to about 115 µM), most hits filed as inhibitors; actives 2.5% (n = 76,000); AID 1347043; also: nearly all actives have a fitted effect of over 65% in size
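Purified 10nM P. pyralis luciferase with 10uM D-luciferin and 10uM ATP in 50mM Tris acetate pH 7.5, 10mM Mg acetate, 0.01% Tween-20, 0.05% BSA. qHTS titration; luminescence read by CCD imager.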
NPR1 antag = antagonists of human natriuretic peptide receptor Npr1 | actives 1.6% (n = 76,000) | P16066 | HEK293 hNpr1 GloSensor cGMP, ANP-stimulated luminescence | Potency, µM (titrated, usually from 46.3 µM), for inactives: at the top dose activity change, negative = inhibition, actives largely listed as inhibitors; calls by dose curve; also: nearly all actives have a fitted effect of over 60% in size
Target sequence (P16066 whole entry, looked up): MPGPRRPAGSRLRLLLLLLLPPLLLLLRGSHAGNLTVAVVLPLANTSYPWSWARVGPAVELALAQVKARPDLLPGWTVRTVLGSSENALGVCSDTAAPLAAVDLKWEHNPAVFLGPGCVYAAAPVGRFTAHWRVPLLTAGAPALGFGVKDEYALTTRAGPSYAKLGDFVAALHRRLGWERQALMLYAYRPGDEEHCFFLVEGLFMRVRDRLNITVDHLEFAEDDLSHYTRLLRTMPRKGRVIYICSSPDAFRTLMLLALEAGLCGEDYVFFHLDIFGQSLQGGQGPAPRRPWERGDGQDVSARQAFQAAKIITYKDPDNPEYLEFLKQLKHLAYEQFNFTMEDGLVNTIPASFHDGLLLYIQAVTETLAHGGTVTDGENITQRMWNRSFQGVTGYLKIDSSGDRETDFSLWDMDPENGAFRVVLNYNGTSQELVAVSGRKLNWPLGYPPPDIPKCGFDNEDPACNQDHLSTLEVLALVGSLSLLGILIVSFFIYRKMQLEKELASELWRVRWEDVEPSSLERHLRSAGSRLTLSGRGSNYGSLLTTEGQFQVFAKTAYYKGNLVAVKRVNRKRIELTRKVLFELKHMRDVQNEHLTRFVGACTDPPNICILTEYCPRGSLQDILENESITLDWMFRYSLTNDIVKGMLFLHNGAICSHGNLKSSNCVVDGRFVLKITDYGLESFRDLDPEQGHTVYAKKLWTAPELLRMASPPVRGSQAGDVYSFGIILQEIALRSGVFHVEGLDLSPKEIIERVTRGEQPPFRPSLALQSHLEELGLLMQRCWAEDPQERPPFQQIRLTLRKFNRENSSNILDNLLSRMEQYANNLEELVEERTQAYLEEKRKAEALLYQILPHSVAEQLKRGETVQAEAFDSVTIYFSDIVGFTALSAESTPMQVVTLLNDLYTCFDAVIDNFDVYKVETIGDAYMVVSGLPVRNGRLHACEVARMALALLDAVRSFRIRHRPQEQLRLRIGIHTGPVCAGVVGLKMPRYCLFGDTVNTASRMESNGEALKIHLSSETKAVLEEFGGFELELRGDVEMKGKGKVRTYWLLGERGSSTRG
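Compound pre-incubated 30 min at room temperature on GloSensor-loaded HEK293 cells stably carrying hNpr1 and the pGS-40F cGMP biosensor. Stimulation uses hNppA at 0.1 nM final; luminescence is taken at baseline and 20 min post-agonist.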
NIH3T3 tox = NIH 3T3 cell cytotoxicity | NIH 3T3 viability, CellTiter-Glo ATP luminescence, 48-72 h | Potency, µM (top dose mostly 96.7 µM), for the others: at the top dose activity change, negative = cytotoxicity, hits mostly inhibitors | actives 4.3% (n = 94,000) | AID 1345082; also: nearly all actives have a fitted effect of over 55% in size
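First NIH 3T3 cells are plated at 400 cells/well; next compound is pinned in; then plates incubate 48 or 72 hr at 37 °C; finally CellTiter-Glo is added and luminescence read after 10 min.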
* hit, by the source's call; i = inactive; u = inconclusive; x = not tested or not shown; [ ] = another dose, or the depositor's remark. Sampled rows, rich in hits. Any-hit rate of the full collection: about 10%. Unless noted, calls follow the shape of the dose curve; as a rule, active = well fitted curve in the direction sought with a large enough effect; inconclusive = small, poorly fitted or top-dose-only effect, or another doubt; inactive = no such curve, though single readings can be large; an effect the other way counts as inactive or inconclusive. % is scaled to controls: 0 for no effect and ±100 for the full control effect; potency is read from the fitted curve at half-maximal effect.

SMILES	HEK293 tox	GPT2 inh	FLuc inh	NPR1 antag	NIH3T3 tox
COc1cccc(C(=O)N2CC(Oc3ccc(-c4nc(-c5ccccc5)no4)cc3)C2)c1	22µM*	i	i	-10%	u
COc1ccccc1-c1cccc(CN2CCCC(C(=O)NCc3cccc(C(F)(F)F)c3)C2)c1 (centres undefined)	14µM*	i	x	x	16µM*
O=C(c1ccco1)N1CCCC(CCc2cccc(F)c2)C1 (centres undefined)	79µM*	-9%	i	6%	u
O=C(Nc1cccc(F)c1)[C@@H]1C[C@@H](c2ccc(F)cc2)N([S+](=O)([O-])c2ccccc2)C1	35µM*	-15%	i	-7%	u
CC(C)CNC(=O)c1cc(-c2ccsc2)nc2c1cnn2C	71µM*	i	x	x	u
O=C(NCc1ccccc1C(F)(F)F)C1CCCN(c2cnn(Cc3ccccc3)c(=O)c2)C1 (centres undefined)	45µM*	i	i	-19%	u
CC(=O)N1CCC(N2CCC(Cc3ccc(CCC(=O)N(C)C)cc3)CC2)CC1	-23%	-77%	x	x	-21%
CSc1ccc(Nc2ncncc2-c2nc(-c3ccccc3)no2)cc1	3%	i	i	7%	-10%
Cc1nc(-c2ccc(F)cc2)n(CC(=O)Nc2ccccc2)c(=O)c1CCO	45µM*	-3%	i	1%	-19%
O=C(N1CCC(Cc2noc(-c3ccc(F)cc3)n2)C1)C1(c2ccccc2)CC1 (centres undefined)	40µM*	i	x	x	u
O=C(NCCc1ccc(Cl)cc1)C1CN(C2CCCCC2)C(=O)N1 (centres undefined)	-10%	i	x	x	-18%
COc1ccc(-c2c(C(=O)NCc3ccccc3F)nc3sccn23)cc1	u	i	x	x	-28%[138 µM]
Cc1ccccc1NC(=O)c1cnc2c(c1)N(C(=O)Cc1cn(C)c3ccccc13)CCC2	u	-15%[88.5 µM]	i	-15%[70.6 µM]	u
Cc1noc2c(NC(C)C)cc(-c3ccccc3)nc12	u	1%[88.5 µM]	i	1%[70.6 µM]	u
O=C(c1ccc2ncccc2c1)N1CCCCCC1c1nnc(-c2ccccc2)o1 (centres undefined)	u	0%	i	-5%	u
O=C(CCCc1ccccc1)N1CCCCCC1c1nc(C2CC2)no1 (centres undefined)	50µM*	-21%	i	-8%	u
Cc1ccc(C(=O)NC2CCN(c3cnn(CC4CC4)c(=O)c3)CC2)cc1C	-27%	i	i	2%	-3%
CC(C)Oc1cccc2c1c(NC(=O)C1CCCO1)nn2Cc1ccccc1 (centres undefined)	45µM*	i[11.5 µM]	i	4%	u
COCCOC1CN(C2CCN(C(=O)c3ccc(C)s3)CC2)C12CCCCC2 (centres undefined)	0%	i	i	-1%	-21%
O=C1CC2(CCN(C(=O)C3CCCN3C(=O)c3ccccc3Cl)CC2)Oc2ccccc2N1 (centres undefined)	-15%	-5%	x	x	-13%
COc1ccc(C(=O)N2CCC3(C2)C(=O)N(c2ccccc2)c2ccccc23)cc1 (centres undefined)	u	i	x	x	-18%
O=C(NCCCc1ccccc1)c1ccc2nccn2c1	u	i	i	-3%[70.6 µM]	u
COC(=O)[C@@H]1Cc2c([nH]c3ccccc23)[C@H]2C[C@@H](N3CCOCC3)C[C@@H](c3ccccc3)N21	u	2%	i	-9%	u
CC(C)(C#N)c1ccc(-c2cc(CO)ccn2)cc1	u	u	32µM*	-18%	u
CN(C)Cc1cn([C@H]2CO[C@H]3[C@@H]2OC[C@H]3OC(=O)Nc2ccc(C(C)(C)C)cc2)nn1	u	4%[88.5 µM]	71µM*	-2%[70.6 µM]	u
O=C1COc2ccc(-c3cn[nH]c3)nc2CN1Cc1ccc(C(F)(F)F)cc1	u	0%[88.5 µM]	i	-16%[70.6 µM]	10µM*
COc1ccc(C(=O)N2CCC(Cc3nncn3-c3ccccc3)C2)cc1F (centres undefined)	i	1%	x	x	1%
